Measured values reported in PubChem BioAssay (NCATS).
Several values for one entry are separate records, joined by “and”; a condition that tells them apart may be missing. Equal entries are not always repeated. Results filed as inconclusive are left out. Activity calls are given as the source filed them. Unless noted, the call rests on the fitted dose curve; in most records, active means well fitted curve in the direction sought with a large enough effect; inconclusive means small, poorly fitted or top-dose-only effect, or another doubt; inactive means no such curve, though single readings can be large; an effect the other way counts as inactive or inconclusive.

Columns and labels:
[1] = biological target: Alpha-galactosidase A (Homo sapiens) (UniProt P06280); test: Counterscreen for Glucocerebrosidase Inhibitors: qHTS Assay for Human alpha-Galactosidase at pH 4.5 (AID 992); further: 0% is about no effect
Sequence of Alpha-galactosidase A (Homo sapiens) (P06280 whole entry, looked up): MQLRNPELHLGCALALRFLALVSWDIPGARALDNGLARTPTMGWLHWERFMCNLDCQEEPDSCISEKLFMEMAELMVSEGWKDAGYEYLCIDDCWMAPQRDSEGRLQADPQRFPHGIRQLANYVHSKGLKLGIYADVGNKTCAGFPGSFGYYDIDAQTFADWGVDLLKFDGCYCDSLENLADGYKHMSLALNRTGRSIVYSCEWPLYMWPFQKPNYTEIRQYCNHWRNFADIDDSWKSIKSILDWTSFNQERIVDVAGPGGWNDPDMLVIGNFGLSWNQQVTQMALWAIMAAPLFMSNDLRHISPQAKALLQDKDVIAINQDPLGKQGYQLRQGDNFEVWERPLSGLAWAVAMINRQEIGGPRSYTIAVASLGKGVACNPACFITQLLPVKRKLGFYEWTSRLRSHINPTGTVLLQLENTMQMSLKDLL
Procedure, shortened: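 Fluorogenic 1536-well qHTS at pH 4.5 (citrate, Tween-20): 2 nM enzyme, 80 uM 4-MU-alpha-galactoside, 20 min room temperature, NaOH/glycine stop. Titration 0.7 nM to 77 uM, data normalized to no-enzyme and full-activity controls, Hill-fitted AC50.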

[2] = biological target: alpha-glucosidase (Oryza sativa, rice) (UniProt Q653V4); test: Counterscreen for Glucocerebrosidase Inhibitors: qHTS Assay for Rice alpha-Glucosidase at pH 5.0 (AID 997);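 further: 0% = full activity with enzyme and -100% = basal without enzyme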
Procedure, shortened: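 Endpoint fluorogenic assay at pH 5.0: compounds (0.7 nM to 77 uM) titrated against 4 nM rice enzyme and 400 uM 4-MU-alpha-glucoside for 20 min at room temperature; NaOH/glycine stop, read ex 365/em 440 nm, Hill-fitted AC50.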

[3] = Validation of Assay for Modulators of Lamin A Splicing (AID 1459; active means well fitted curve in the direction sought with a large enough effect in the signal ratio; the % refers to the signal ratio;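 further: cells exposed to compound for two days before reading; 0% is about no effect; ratio rise marks activators and ratio drop marks inhibitors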)
Procedure, shortened: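 Splicing correction is reported by an EGFP-containing lamin A minigene in stably transfected S3 HeLa cells, while DsRed2 controls for viability and nonspecific signal. Cells are exposed to compounds for 48 hrs before the GFP over RFP ratio is taken.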

[4] = qHTS Assay for Lipid Storage Modulators (AID 1519; calls by dose curve; on activity change, negative = inhibition: on the % scale 0 is the no-effect control and ±100 the full control effect); details: Drosophila S3 cells, BODIPY lipid droplet/cell ratio, laser cytometry, cells loaded with oleic acid
Procedure, shortened: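 Cells seeded at 5,000 per well were treated with compounds over a concentration series and loaded with oleic acid (400 uM, as added). Lipid droplet fluorescence (488 nm excitation, 500-530 nm channel) was read by laser-scanning cytometry and normalized to 20 uM Triacsin C.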

[5] = biological target: DNA repair nuclease/redox regulator APEX1 (Homo sapiens) (UniProt P27695); test: qHTS Validation Assay for Inhibitors of the Human Apurinic/apyrimidinic Endonuclease 1 (APE1) (AID 1705;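 further: TAMRA fluorescence gain over two minutes as APE1 cuts a quenched THF abasic duplex; on the % scale 0 is the no-effect control and ±100 the full control effect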)
Sequence of DNA repair nuclease/redox regulator APEX1 (Homo sapiens) (P27695 whole entry, looked up): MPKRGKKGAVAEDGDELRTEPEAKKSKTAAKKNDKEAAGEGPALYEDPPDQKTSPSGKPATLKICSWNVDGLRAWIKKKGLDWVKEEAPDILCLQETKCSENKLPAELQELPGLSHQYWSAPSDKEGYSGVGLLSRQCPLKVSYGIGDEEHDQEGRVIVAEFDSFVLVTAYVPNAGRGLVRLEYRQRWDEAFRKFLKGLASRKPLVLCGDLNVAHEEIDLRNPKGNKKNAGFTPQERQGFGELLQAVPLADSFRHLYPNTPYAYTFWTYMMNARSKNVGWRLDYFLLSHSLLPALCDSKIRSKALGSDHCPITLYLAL
Procedure, shortened: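 Endonuclease activity of human APE1 is followed as dequenching when the enzyme incises a tetrahydrofuran abasic site in a short duplex labelled 5'-TAMRA/3'-BHQ-2 (50 nM final), after 15 min enzyme–compound preincubation at room temperature.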

[6] = Counterscreen for APE1 Inhibitors: Fluorescent Dye Displacement Validation Assay (AID 1707);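 further: plate controls were ThO with dsDNA and no compound for no effect and ThO without dsDNA for full effect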
Procedure, shortened: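 Counterscreen flags promiscuous DNA binders: compounds displacing ThO from duplex DNA (abasic THF site, 50 nM) reduce 540 nm emission (480 nm excitation). ThO 250 nM final; Tris-HCl pH 7.5 with NaCl, MgCl2 and Tween-20.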

[7] = biological target: Endonuclease 4 (Escherichia coli (strain K12)) (UniProt P0A6C1); test: Counterscreen for APE1 Inhibitors: qHTS Validation Assay for Inhibitors of Endonuclease IV (AID 1708); further: on the % scale 0 is the no-effect control and ±100 the full control effect
Procedure, shortened: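 The reaction buffer contained 50 mM Tris-HCl pH 7.5, 50 mM NaCl, 2 mM MgCl2, 1 mM DTT and 0.01% Tween-20. Incision of a 50 nM fluorophore/quencher THF substrate by 2 nM enzyme was measured kinetically.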

[8] = qHTS for differential inhibitors of proliferation of Plasmodium falciparum line 7G8 (AID 1815);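 further: parasite growth measured after three days of incubation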; further: potency means the concentration at half of the fitted maximal effect;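 on activity change, negative = inhibition: plate controls were vehicle wells for no effect and reference inhibitor wells for full effect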
[9] = qHTS for differential inhibitors of proliferation of Plasmodium falciparum line GB4 (AID 1816); details: Potency: Plasmodium falciparum GB4 proliferation inhibition;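 further: parasite growth measured after 72 h incubation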; further: potency means the concentration at half of the fitted maximal effect;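 on activity change, negative = inhibition: 0% = vehicle DMSO and -100% = reference inhibitor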
[10] = qHTS for differential inhibitors of proliferation of Plasmodium falciparum line 3D7 (AID 1876); further: potency means the concentration at half of the fitted maximal effect
[11] = qHTS for differential inhibitors of proliferation of Plasmodium falciparum line D10 (AID 1877);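 further: parasites grown with compound for 72 h before DNA staining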; further: potency means the concentration at half of the fitted maximal effect;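 on activity change, negative = inhibition: plate controls were vehicle wells for no effect and reference inhibitor wells for full effect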
[12] = qHTS for differential inhibitors of proliferation of Plasmodium falciparum line Dd2 (AID 1882); details: Potency: Plasmodium falciparum Dd2 proliferation inhibition; further: nearly all actives have a fitted effect of over 65% in size; further: potency means the concentration at half of the fitted maximal effect;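 on activity change, negative = inhibition: compound exposure of 72 h on infected erythrocytes; plate controls were DMSO vehicle for no effect and 0.29 µM artemisinin for full effect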
Procedure, shortened: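 RBC culture, 0.3% parasitemia / 2.5% Hct final; cpd added by pin tool in DMSO; 72 h, 37 C, 5% CO2; lysis buffer + SYBR Green I, o/n RT dark; FI 485/535; norm. to artemisinin 0.29 uM and DMSO.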

[13] = qHTS for differential inhibitors of proliferation of Plasmodium falciparum line HB3 (AID 1886); details: Potency: Plasmodium falciparum HB3 proliferation inhibition;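 further: parasites grown with compound for 72 h before SYBR Green readout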; further: potency means the concentration at half of the fitted maximal effect;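 on activity change, negative = inhibition: plate controls were vehicle for no effect and reference inhibitor for full effect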
[14] = qHTS for differential inhibitors of proliferation of Plasmodium falciparum line W2 (AID 1883); details: Potency: Plasmodium falciparum W2 proliferation inhibition;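 further: parasites grown with compound for 72 h before lysis and staining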; further: potency means the concentration at half of the fitted maximal effect;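 on activity change, negative = inhibition: 0% = vehicle wells and -100% = control inhibitor wells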
[15] = Cell Viability - LYMP2-020 (AID 986);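 further: plate controls were DMSO only for no effect and tetraoctylammonium bromide at 92 µM for full effect; nearly all actives have a fitted effect of over 55% in size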
Procedure, shortened: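 qHTS, 2500 cells/well; 5 hr then 24 hr compound exposure, 37 C; CellTiter-Glo luminescence after 30 min RT; ATP decrease taken as cytotoxicity; AC50 via Hill equation; tetraoctylammonium bromide positive control.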

[16] = Cell Viability - LYMP2-022 (AID 987);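 further: 0% = DMSO alone and full effect = tetraoctylammonium bromide at 92 µM; nearly all actives have a fitted effect of over 55% in size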
Procedure, shortened: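 Luminescent ATP read-out (CellTiter-Glo, 30 min, RT) after 24 hr, 37 C compound exposure of 2500 human lymphoblastoid cells/well in complete medium. Cytotoxicity taken as concentration-dependent ATP loss; AC50 from standard Hill equation.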

[17] = Cell Viability - LYMP2-024 (AID 988);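 further: plate controls were DMSO only for no effect and 92 µM tetraoctylammonium bromide for full effect; nearly all actives have a fitted effect of over 60% in size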
Procedure, shortened: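 ATP-based luminescence (CellTiter-Glo, 30 min RT) after 24 h compound exposure at 37 C of 2500 lymphoblastoid cells/well; decrease in ATP taken as cytotoxicity. qHTS concentration-response fitted to standard Hill equation for AC50.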

[18] = Cell Viability - LYMP2-026 (AID 989); further: on the % scale 0 is the no-effect control and ±100 the full control effect; nearly all actives have a fitted effect of over 50% in size
Procedure, shortened: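 qHTS cytotoxicity: 2500 cells/well, 5 hr 37 C, compound 24 hr 37 C, CellTiter-Glo 30 min RT, luminescence. Tetraoctylammonium bromide positive control. AC50 via standard Hill fit.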

[19] = Cell Viability - LYMP1-002 - Assay at 24 hr (AID 993); further: on the % scale 0 is the no-effect control and ±100 the full control effect
Procedure, shortened: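 CellTiter-Glo luminescence (intracellular ATP) after 24 h compound exposure, 37 C, in LYMP1-002 human lymphoblastoid cells; decreased ATP taken as cytotoxicity. AC50 from standard Hill fit of concentration-response curves.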

[20] = Cell Viability - LYMP1-002 - Assay at 40 hr (AID 994);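 further: 0% = DMSO only and full inhibition = 92 µM tetraoctylammonium bromide; nearly all actives have a fitted effect of over 60% in size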
Procedure, shortened: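 qHTS cytotoxicity; 2500 cells/well, 5 hr 37 C settle, compound 40 hr 37 C. CellTiter-Glo, 30 min RT, luminescence (ATP). Concentration-response, Hill fit → AC50. Pos. ctrl tetraoctylammonium bromide.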

[21] = measured here: cell count channel max response
[22] = measured here: lipid channel max response

N[C@@H]1CONC1=O
-10.2% and -6.54% and 0.81%: max response [4, 21]
-10.7% and -4.08% and 1.58%: max response [4, 22]
inactive: outcome [1] | outcome [2] | outcome [3] | activity change, negative = inhibition ([4]; at 25.7 µM (top of the series)) -1.13% and 2.32% | activity change, negative = inhibition ([4]; at 57.5 µM (top of the series)) 0.855% | outcome [5] | outcome [6] | outcome [7] | Potency [8] | Potency [9] | Potency [10] | Potency [11] | Potency [12] | Potency [13]

Cc1ccc(N(CC2=NCCN2)c2cccc(O)c2)cc1
active: Potency [14] 11.2 µM
-8.46% and 20.7% and 65.8%: max response [4, 22]
-12.1% and 5.79% and 62.4%: max response [4, 21]
inactive: outcome [1] | outcome [2] | outcome [3] | activity change, negative = inhibition ([4]; at 25.7 µM (top of the series)) 1.77% | activity change, negative = inhibition ([4]; at 57.5 µM (top of the series)) 11.7% and 0.54% | outcome [5] | outcome [6] | outcome [7] | Potency [11] | Potency [12]

NCCCC(N)(C(=O)O)C(F)F (stereo unspecified)
inactive: outcome [3] | outcome [5] | outcome [6] | outcome [7] | Potency [8] | Potency [9] | Potency [10] | Potency [11] | Potency [12] | Potency [14] | Potency [13]

O=C1CCC(N2C(=O)c3ccccc3C2=O)C(=O)N1 (stereo unspecified)
12.7% and -27.8%: max response [4, 22]
inactive: outcome [3] | activity change, negative = inhibition ([4]; at 57.5 µM (top of the series)) 4.49% and -2.08% | outcome [5] | outcome [6] | outcome [7] | Potency [8] | Potency [9] | Potency [10] | Potency [11] | Potency [12] | Potency [14] | Potency [13]
6.67% and -27.8%: max response [4, 21]

CCCc1nc2c(C)cc(-c3nc4ccccc4n3C)cc2n1Cc1ccc(-c2ccccc2C(=O)O)cc1
inactive: activity change, negative = inhibition ([4]; at 57.5 µM (top of the series)) -11.9%
-15.7%: max response [4, 22]
-6.13%: max response [4, 21]

Cc1oncc1C(=O)Nc1ccc(C(F)(F)F)cc1
-15.6% and 18.5% and -28.2%: max response [4, 22]
-14.5% and 1.19% and -29.1%: max response [4, 21]
inactive: outcome [1] | outcome [2] | outcome [3] | activity change, negative = inhibition ([4]; at 25.7 µM (top of the series)) 0.243% | activity change, negative = inhibition ([4]; at 57.5 µM (top of the series)) 13.4% and -0.067% | outcome [5] | outcome [6] | outcome [7] | Potency [8] | Potency [9] | Potency [11] | Potency [12] | Potency [13]

CCN(CC)CCCC(C)Nc1ccnc2cc(Cl)ccc12 (stereo unspecified)
inactive: outcome [3] | activity change, negative = inhibition ([4]; at 57.5 µM (top of the series)) 4.83% | outcome [5] | outcome [6]
21.7%: max response [4, 22]
active: Potency [8] 2.51 µM | Potency [9] 1.78 µM | Potency [10] 0.112 µM | Potency [11] 0.316 µM | Potency [12] 10 µM | Potency [14] 2.24 µM | Potency [13] 0.282 µM
12.7%: max response [4, 21]

NC[C@H](O)c1ccc(O)c(O)c1
-21.1%: max response [4, 22]
-22.5%: max response [4, 21]
inactive: outcome [1] | outcome [2] | outcome [3] | activity change, negative = inhibition ([4]; at 57.5 µM (top of the series)) 0.534% | outcome [5] | outcome [6] | outcome [7] | Potency [9] | Potency [10] | Potency [11] | Potency [12] | Potency [13]

Nc1ccc(S(=O)(=O)Nc2ccnn2-c2ccccc2)cc1
-3.22% and 11.1%: max response [4, 21]
inactive: outcome [1] | outcome [2] | outcome [3] | activity change, negative = inhibition ([4]; at 25.7 µM (top of the series)) -1.01% | activity change, negative = inhibition ([4]; at 57.5 µM (top of the series)) 14.1% | outcome [5] | outcome [6] | outcome [7] | Potency [8] | Potency [9] | Potency [10] | Potency [11] | Potency [12] | Potency [14] | Potency [13]
-3.23% and 26.2%: max response [4, 22]

Nc1nc2ccc(OC(F)(F)F)cc2s1
-8.28% and -25.3%: max response [4, 22]
-7.42% and -26.5%: max response [4, 21]
inactive: outcome [1] | outcome [2] | activity change, negative = inhibition ([4]; at 25.7 µM (top of the series)) -1.29% | activity change, negative = inhibition ([4]; at 57.5 µM (top of the series)) 1.85% | outcome [5] | outcome [6] | outcome [7] | Potency [8] | Potency [9] | Potency [10] | Potency [11] | Potency [13]

CCC(C)N(C)C(=O)c1cc2ccccc2c(-c2ccccc2Cl)n1 (stereo unspecified)
inactive: outcome [3] | outcome [5] | outcome [6] | Potency [12]
active: Potency [8] 7.94 µM | Potency [9] 12.6 µM | Potency [11] 11.2 µM | Potency [14] 7.94 µM | Potency [13] 12.6 µM

NNCCc1ccccc1
3.17% and -11.1%: max response [4, 21]
-2.33% and 4.58%: max response [4, 22]
inactive: outcome [1] | outcome [2] | activity change, negative = inhibition ([4]; at 25.7 µM (top of the series)) 1.11% | activity change, negative = inhibition ([4]; at 57.5 µM (top of the series)) 11.9% | outcome [5] | outcome [6] | outcome [7] | Potency [11] | Potency [12]

CC(=O)Oc1ccccc1C(=O)O
19.3%: max response [4, 21]
inactive: outcome [15] | outcome [16] | outcome [17] | outcome [18] | outcome [1] | outcome [19] | outcome [20] | outcome [2] | outcome [3] | activity change, negative = inhibition ([4]; at 57.5 µM (top of the series)) 4.32% | outcome [5] | outcome [6] | outcome [7] | Potency [8] | Potency [9] | Potency [10] | Potency [11] | Potency [12] | Potency [14] | Potency [13]
27.8%: max response [4, 22]

CCCc1nn(C)c2c(=O)[nH]c(-c3cc(S(=O)(=O)N4CCN(C)CC4)ccc3OCC)nc12
12.2%: max response [4, 21]
inactive: activity change, negative = inhibition ([4]; at 57.5 µM (top of the series)) 9.83%
27.6%: max response [4, 22]

Cc1[nH]c(=O)c(C#N)cc1-c1ccncc1
-8.19% and -12.8%: max response [4, 21]
-4.74% and -14.2%: max response [4, 22]
inactive: outcome [1] | outcome [2] | activity change, negative = inhibition ([4]; at 25.7 µM (top of the series)) 2.58% | activity change, negative = inhibition ([4]; at 57.5 µM (top of the series)) -0.858% | outcome [5] | outcome [6] | outcome [7] | Potency [8] | Potency [9] | Potency [10] | Potency [11] | Potency [12] | Potency [14] | Potency [13]
